According to PMC5540273 (PLoS ONE, 2017):

What was measured:
Details in all cases: concentration: 1 μM, replicates: in singlicate; n = 1
EPHB2 = tested on: EPHB2
EPHB3 = tested on: EPHB3
EPHB4 = tested on: EPHB4
EPHB6 = tested on: EPHB6
ERBB2 = tested on: ERBB2
ERBB3 = tested on: ERBB3
ERBB4 = tested on: ERBB4
ERK1 = tested on: T1, ERK1
T1 construct: gene MAPK3

ERK2 = tested on: T2, ERK2
T2 construct: gene MAPK1

ERK3 = tested on: T3, ERK3
T3 construct: gene MAPK6

ERK4 = tested on: T4, ERK4
T4 construct: gene MAPK4

ERK5 = tested on: T5, ERK5
T5 construct: gene MAPK7

ERK8 = tested on: T6, ERK8
T6 construct: gene MAPK15

ERN1 = tested on: ERN1
FAK = tested on: T7, FAK
T7 construct: gene PTK2

FER = tested on: FER
FES = tested on: FES
FGFR1 = tested on: FGFR1
FGFR2 = tested on: FGFR2
FGFR3 = tested on: FGFR3
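Note: KINOMEscan kinase panel screen.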

| SMILES | %Inh (EPHB2) [%] | %Inh (EPHB3) [%] | %Inh (EPHB4) [%] | %Inh (EPHB6) [%] | %Inh (ERBB2) [%] | %Inh (ERBB3) [%] | %Inh (ERBB4) [%] | %Inh (ERK1) [%] | %Inh (ERK2) [%] | %Inh (ERK3) [%] | %Inh (ERK4) [%] | %Inh (ERK5) [%] | %Inh (ERK8) [%] | %Inh (ERN1) [%] | %Inh (FAK) [%] | %Inh (FER) [%] | %Inh (FES) [%] | %Inh (FGFR1) [%] | %Inh (FGFR2) [%] | %Inh (FGFR3) [%] |
| --- | --- | --- | --- | --- | --- | --- | --- | --- | --- | --- | --- | --- | --- | --- | --- | --- | --- | --- | --- | --- |
| Nc1nc(-c2ccccn2)c(-c2ccnc3ccccc23)s1 [GW548057] | 14 | 14 | 0 | 27 | 53 | 31 | 11 | 0 | 0 | 10 | 31 | 4 | 0 | 14 | 0 | 8 | 0 | 0 | 0 | 16 |
| Cn1ccc2ncnc(Oc3ccc(NC(=O)Nc4cccnc4)c(Cl)c3)c21 | 2 | 12 | 10 | 5 | 18 | 2 | 0 | 0 | 11 | 0 | 0 | 5 | 0 | 37 | 0 | 0 | 16 | 0 | 0 | 0 |
| CC(C)(C)OC(=O)NC1CCCN(c2cc(-c3ccc4c(N)n[nH]c4c3)nc(N)n2)C1 (stereo not shown) [GSK2286096] | 90.5 | 14 | 9 | 0 | 0 | 0 | 33 | 0 | 0 | 0 | 23 | 29 | 0 | 7 | 0 | 0 | 0 | 0 | 4 | 22 |
| COc1ccc(Nc2nccc(N3CCC(NC(=O)Nc4ccc5c(c4)OCO5)C3)n2)cc1 (stereo not shown) [GSK1379745] | 0 | 24 | 29 | 47 | 28 | 28 | 0 | 3 | 12 | 14 | 0 | 0 | 48 | 0 | 1 | 33 | 18 | 9 | 1 | 32 |
| COC(=O)c1c(-c2ccccc2)c2cc(Cl)ccc2c(=O)n1Cc1ccc(S(C)(=O)=O)cc1 | 18 | 24 | 0 | 0 | 0 | 0 | 29 | 0 | 3 | 0 | 3 | 13 | 6 | 13 | 4 | 0 | 3 | 0 | 8 | 6 |
| CS(=O)(=O)CCNCc1nc(-c2ccc3ncnc(Nc4ccc(OCc5cccc(F)c5)c(Cl)c4)c3c2)cs1.Cl [GW583340] | 0 | 0 | 5 | 19 | 99.7 | 0 | 99.1 | 0 | 0 | 12 | 45 | 5 | 0 | 10 | 0 | 3 | 0 | 0 | 0 | 0 |
| Cl.Cn1ccc(-c2cccc(Nc3ccnc4cc(-c5nccs5)ccc34)c2)n1 [GW525701] | 0 | 9 | 47 | 94.2 | 53 | 64 | 45 | 0 | 0 | 0 | 9 | 0 | 0 | 0 | 0 | 8 | 22 | 0 | 0 | 11 |
| Oc1ccc2ncnc(Nc3ccc(OCc4ccccc4)cc3)c2c1 [GI262866] | 0 | 12 | 2 | 0 | 99.2 | 15 | 77 | 0 | 0 | 3 | 0 | 0 | 57 | 19 | 0 | 0 | 0 | 0 | 0 | 0 |
| CC(C)(C)c1ccc(-n2cnc3c(N)ncnc32)cc1 [SKF-97263] | 17 | 31 | 15 | 9 | 29 | 0 | 0 | 7 | 0 | 0 | 0 | 0 | 48 | 6 | 0 | 13 | 13 | 12 | 20 | 15 |
| O=C(Nc1ccccc1F)NC1CCN(c2ccnc(Nc3ccc(F)cc3)n2)C1 (stereo not shown) [GSK1379722] | 0 | 17 | 0 | 17 | 30 | 3 | 0 | 100 | 0 | 13 | 12 | 0 | 31 | 0 | 0 | 26 | 0 | 0 | 19 | 15 |
| CNc1nccc(-c2c(-c3ccc(F)cc3)ncn2CCCN2CCOCC2)n1 [SB-222516] | 0 | 0 | 8 | 0 | 0 | 30 | 8 | 7 | 1 | 0 | 2 | 0 | 14 | 0 | 6 | 12 | 7 | 26 | 0 | 0 |
| Nc1nc(-c2ccc3c(N)n[nH]c3c2)cc(N2CCCCC2)n1 [GSK2228768] | 0 | 0 | 8 | 0 | 2 | 0 | 0 | 0 | 0 | 6 | 2 | 0 | 0 | 7 | 0 | 10 | 0 | 0 | 0 | 0 |
| O=C(Nc1n[nH]c2nc(-c3ccco3)c(Br)cc12)c1ccc(CN2CCCC2)cc1.O=C(O)[C@H](O)[C@@H](O)C(=O)O [SB-742352] | 47 | 0 | 0 | 95.7 | 0 | 0 | 27 | 0 | 0 | 0 | 0 | 0 | 0 | 0 | 0 | 4 | 0 | 0 | 0 | 1 |
| COc1cc2ncnc(Nc3ccc(OCc4ccccc4Br)c(Cl)c3)c2cc1OC.Cl [GI261590] | 5 | 22 | 31 | 26 | 96.5 | 29 | 100 | 0 | 16 | 0 | 32 | 0 | 0 | 0 | 0 | 18 | 25 | 0 | 38 | 12 |
| COc1ccc(NC(=O)Nc2ccc(C)c(-c3ccc(C(=O)Nc4ccncc4)cc3)c2)cc1 [GSK1398475] | 12 | 13 | 13 | 20 | 0 | 0 | 19 | 2 | 0 | 9 | 0 | 0 | 0 | 0 | 0 | 5 | 2 | 0 | 0 | 11 |
| Cl.Fc1ccccc1COc1ccc(Nc2ncnc3ccc(-c4nnc(C(F)(F)F)o4)cc23)cc1Cl [GW424170] | 0 | 2 | 0 | 0 | 96.7 | 0 | 70 | 0 | 0 | 7 | 13 | 0 | 0 | 2 | 0 | 18 | 0 | 0 | 0 | 8 |

| SMILES | %Inh (EPHB2) [%] | %Inh (EPHB3) [%] | %Inh (EPHB4) [%] | %Inh (EPHB6) [%] | %Inh (ERBB2) [%] | %Inh (ERBB3) [%] | %Inh (ERBB4) [%] | %Inh (ERK1) [%] | %Inh (ERK2) [%] | %Inh (ERK3) [%] | %Inh (ERK4) [%] | %Inh (ERK5) [%] | %Inh (ERK8) [%] | %Inh (ERN1) [%] | %Inh (FAK) [%] | %Inh (FER) [%] | %Inh (FES) [%] | %Inh (FGFR1) [%] | %Inh (FGFR2) [%] | %Inh (FGFR3) [%] |
| --- | --- | --- | --- | --- | --- | --- | --- | --- | --- | --- | --- | --- | --- | --- | --- | --- | --- | --- | --- | --- |
| Cc1ccc(NC(=O)c2cccc(C#N)c2)cc1-c1ccc(C(=O)Nc2ccncc2)cc1 [GSK1398463] | 13 | 26 | 25 | 2 | 0 | 0 | 32 | 0 | 0 | 5 | 25 | 96.8 | 38 | 15 | 0 | 3 | 17 | 10 | 17 | 33 |
| Nc1nc(-c2cccnc2)c(-c2ccnc3ccccc23)s1 [GW684083] | 0 | 17 | 11 | 28 | 51 | 20 | 8 | 11 | 4 | 0 | 12 | 0 | 0 | 0 | 0 | 24 | 0 | 4 | 20 | 21 |
| O=C(Nc1ccccc1)Nc1ccc(Oc2ccc3nccn3n2)cc1 | 0 | 7 | 7 | 0 | 24 | 0 | 0 | 0 | 0 | 0 | 0 | 1 | 14 | 100 | 0 | 0 | 0 | 0 | 8 | 15 |
| CN1CCC(n2cnc(-c3ccc(F)cc3)c2-c2ccnc(NC3CCNCC3)n2)CC1 [SB-229482] | 11 | 4 | 0 | 8 | 32 | 18 | 4 | 0 | 14 | 30 | 0 | 0 | 0 | 2 | 0 | 0 | 5 | 4 | 0 | 9 |
| CCn1c(-c2ccncc2)nc2cnccc21 [SB-735216] | 16 | 11 | 7 | 8 | 0 | 33 | 0 | 0 | 0 | 0 | 3 | 8 | 0 | 5 | 9 | 0 | 3 | 0 | 0 | 17 |
| Nc1nc(-c2ccc3c(N)n[nH]c3c2)cc(N2CCC[C@@H](C(=O)Nc3ccccc3)C2)n1.O=C(O)C(F)(F)F.O=C(O)C(F)(F)F [GSK2288359] | 0 | 5 | 1 | 29 | 0 | 0 | 2 | 100 | 0 | 18 | 16 | 0 | 0 | 23 | 0 | 0 | 0 | 0 | 0 | 7 |
| O=C(NCCCN1CCCC1=O)c1cnc(NCc2cc(Cl)ccc2Cl)nc1NC1CCNCC1 | 0 | 0 | 0 | 19 | 9 | 3 | 0 | 0 | 11 | 0 | 0 | 0 | 17 | 0 | 0 | 0 | 0 | 11 | 14 | 0 |
| Cc1ccc(O)cc1Nc1cc(C(F)(F)F)nc2ccc(-c3ccncc3)cc12 [GW630823] | 3 | 0 | 18 | 9 | 0 | 0 | 0 | 2 | 5 | 9 | 5 | 9 | 7 | 0 | 3 | 1 | 6 | 0 | 4 | 0 |
| CSc1nn2c(=O)cc(N3CCOCC3)nc2n1Cc1cccc(Cl)c1Cl [GSK2347225] | 0 | 6 | 11 | 52 | 0 | 0 | 0 | 0 | 17 | 15 | 21 | 0 | 0 | 9 | 0 | 44 | 13 | 6 | 17 | 17 |
| COc1ccc(NC(=O)c2ccc(-c3cc(-c4nnc(C)o4)ccc3C)cc2)cc1 [GW595885] | 10 | 13 | 6 | 0 | 18 | 0 | 7 | 0 | 0 | 0 | 0 | 0 | 0 | 0 | 0 | 6 | 0 | 0 | 0 | 16 |
| CCc1nc(-c2cccc(C)c2)c(-c2ccnc(NC(=O)c3ccccc3)c2)s1 | 4 | 36 | 37 | 100 | 46 | 2 | 34 | 0 | 40 | 4 | 2 | 9 | 0 | 23 | 0 | 0 | 32 | 11 | 0 | 0 |
| O=C(c1ccc(-c2cc(-c3c[nH]nc3-c3ccccn3)ccn2)cc1)N1CCCC1 [GW792479] | 19 | 14 | 17 | 0 | 10 | 57 | 0 | 0 | 32 | 0 | 0 | 23 | 0 | 0 | 47 | 0 | 5 | 3 | 1 | 3 |
| COc1cc2c(Nc3cccc(NC(=O)c4ccccc4)c3)ncnc2cc1OCCCN1CCOCC1 [GSK223810] | 0 | 5 | 0 | 60 | 18 | 0 | 55 | 0 | 0 | 0 | 0 | 0 | 0 | 23 | 0 | 0 | 0 | 18 | 11 | 22 |
| OCCOCCn1ccc2ncnc(Nc3ccc(Oc4cccc(Cl)c4)c(Cl)c3)c21 | 0 | 6 | 0 | 2 | 100 | 0 | 96 | 0 | 0 | 0 | 0 | 0 | 0 | 0 | 0 | 24 | 6 | 27 | 0 | 0 |
| CN1c2ccc(-c3ccc(C(=O)NCCO)cc3)cc2-c2[nH]ncc2S1(=O)=O | 20 | 18 | 23 | 54 | 8 | 0 | 10 | 10 | 11 | 5 | 0 | 0 | 12 | 1 |  | 11 | 17 | 30 | 0 | 0 |
